Experimental data as given in PubChem BioAssay AID1863 (Southern Research Specialized Biocontainment Screening …, 2009).
Among all 300,000 compounds or so, about 480 (0.16%) were called active.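 How the source made its calls: active means inhibition over 29.93%, a cutoff 3 SD above the screen mean, later confirmed by dose response; inconclusive means inhibition over 29.93% but no dose response follow-up; inactive means inhibition at most 29.93% or unconfirmed.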 Only a sample is shown. Results with a measured potency or affinity are listed apart.

assay: inhibitors of PhoP regulon expression, primary screen, Salmonella Typhimurium, GFP reporter (AID 1863);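 further: 0% = low Mg2+ inducing control and 100% = high Mg2+ repressing control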; conditions: S. Typhimurium PhoP-regulated promoter GFP reporter, 4 h; at 50 µM; active compounds read high

inhibition, inactive:
O=S1(=O)N=C(SCCO)c2ccccc21 -8.43%, Cc1ccc(SC2=C(Sc3ccc(C)cc3)C(=O)c3ccccc3C2=O)cc1 4.97%, CCn1c(SCC(=O)NCCc2ccccc2)nc2c([nH]c3ccccc32)c1=O -1.21%, CCCc1nc2ccc(NC(=O)NCCC(=O)OCC)cc2c(=O)n1Cc1cccc(Cl)c1 6.26%, O=C(NOC(=O)c1ccccc1F)c1ccc(OC(F)F)cc1 -1.76%, CCCCOC(=O)Cn1c(=O)n(CC(=O)OCCCC)c2ccccc21 1.46%, CCCCCCCCCCOC(=O)Cn1c(COc2ccccc2C)[n+](C)c2ccccc21 13.3%, CCCCc1n(CC(=O)c2ccc(Cl)cc2)c2ccccc2[n+]1C 7.69%, CCCCOC(=O)Cn1c2ccc(OC)cc2c2nc3ccccc3nc21 -30.4%, O=C(O)Cn1c(COc2ccc(Cl)cc2)nc2ccccc21 -9.39%, CCCCCOC(=O)Cn1c(=O)oc2ccc(C)cc21 8.75%, CCOC(=O)Cn1c(=N)n(CCOc2cccc(C)c2)c2ccccc21 -6.78%, Cn1c(COc2ccccc2O)[n+](C)c2ccccc21 19.1%, Cc1onc(-c2c(Cl)cccc2Cl)c1C(=O)Nc1ccc2c(c1)OCO2 5.51%, CN1CCN(NC(=S)NC2CCCCC2)CC1 2.99%, CC1(c2ccncc2)Nc2ccccc2-c2nc3ccccc3n21 (stereo unspecified) 4.56%, CC1CCCCC1NC(=O)CNC(=O)c1cccs1 (stereo unspecified) 0.65%, COC(=O)c1cc(OC)c(OC)cc1NC(=S)N1CCN(Cc2ccccc2)CC1 -2.33%, CCN(Cc1ccccc1)Cc1ccc(OCc2ccccc2)cc1 -0.23%, CC(=O)c1ccc(OCc2cc(C(=O)N3CCN4CCCC4C3)no2)cc1 (stereo unspecified) -1.66%, CCCCCOC(=O)Cn1c(=O)oc2ccccc21 5.08%, CCCCOC(=O)Cn1c(=N)n(CCC)c2ccccc21 8.26%, CCCCCCOc1ccc(C(=O)O)cc1 -7.54%, CCCCOC(=O)Cn1c(=O)oc2ccc(C)cc21 1.86%, CCN(CC)CCN1C(=O)c2ccccc2NC1c1cccc(F)c1 (stereo unspecified) -1.91%, CCN(c1ccc(NC(=O)COC(=O)/C=C/c2cccs2)cc1)C(C)C 1.21%, CCOc1ccc(S(=O)(=O)N(CCO)CCO)cc1-c1nc2c(C(C)(C)C)nn(C)c2c(=O)[nH]1 6.61%, Clc1ccc(OCCCNCc2ccccc2)c2ccccc12 13.7%, Cc1cc(Br)ccc1OCCNCc1ccccc1 5.75%, OCCNCCCOc1ccc(Cl)cc1Br 9.05%, CCc1cc(OCCCCNCc2ccccc2)ccc1Cl -6.28%, COCCNCCCOc1ccc(Br)cc1Cl 2.25%, COCCCNCCCOc1ccc(Cl)cc1Br 16.4%, O=C(COC(=O)c1ccncc1)NCc1ccccc1 -7.25%, CN(CC(=O)Nc1ccc(OC(F)(F)F)cc1)C1CCCCC1 9.36%, COc1cccc(NC(=O)CN(C)C(=O)c2ccc(-c3ccccc3Cl)o2)c1 -0.25%, COCc1cc(=O)[nH]c(-c2ccccc2)n1 9.5%, COc1ccc(/C=C2/SC(=O)N(CCC(=O)Nc3ccc(C)cc3)C2=O)cc1OC 1.5%, Clc1ccccc1OCCn1ccnc1 21.2%, Clc1ccccc1OCCCn1ccnc1 2.45%, Clc1ccc(OCCn2ccnc2)c(Cl)c1 26.6%, c1ccc2cc(OCCCn3ccnc3)ccc2c1 -2%, COc1ccc(Cc2noc(CN(C)CC3CCN(Cc4ccccc4)CC3)n2)cc1OC 0.81%, N#CCCN(C(=O)CSc1nc2nc(-c3cccs3)cc(C(F)(F)F)c2c(=O)[nH]1)c1ccccc1 -5.71%, CC(C)C(=O)NC(=S)Nc1ccccn1 1.05%, COc1ccc(-c2cc(C(=O)Nc3c(C)n(C)n(-c4ccccc4)c3=O)c3ccccc3n2)cc1 6.3%, O=C(O)CNC(=O)c1ccc(NC(=O)/C(=C/c2cccc([N+](=O)[O-])c2)NC(=O)c2ccco2)cc1 1.55%, COc1cc2nc(Nc3ccc(C)c(Cl)c3)nc(N)c2cc1OC -5.89%, Cc1ccc(Nc2nc(N)c3ccccc3n2)cc1C -7.22%, CCOC(=O)N1CCN(C(=O)c2ccc(C)c(S(=O)(=O)Nc3cccc(C)c3C)c2)CC1 -9.54%, Cc1nc(SC(C(=O)c2ccccc2)c2ccccc2)nc2ccccc12 (stereo unspecified) 5.08%, O=Cc1c(N2CCC3(CC2)OCCO3)nc2ccccn2c1=O -5.94%, COc1ccc(/C=N/Nc2cc(C)nc3ccc(Br)cc23)cc1 -2.21%, Cc1cc(N/N=C/c2ccc(O)cc2)c2cccc(C)c2n1 -15.4%, COc1cccc2c(N/N=C/c3ccccc3)cc(C)nc12 -2.56%, Cc1cc(N/N=C/c2ccc(N(C)C)cc2)c2ccccc2n1 5.73%, Cc1ccccc1NC(=O)NC1(C(=O)NCC2CCCO2)CCCCC1 (stereo unspecified) -0.07%, CC1CCCC(C)N1/N=C/c1ccccc1Br (stereo unspecified) -3.03%, CC1CCCC(C)N1/N=C/c1cccc(Br)c1 (stereo unspecified) -2.2%, CC1(C)NC(=O)N(CC(O)CN(c2ccccc2)S(=O)(=O)c2ccccc2)C1=O (stereo unspecified) -1.71%, Cc1ccc(C(=O)N/C(=C\c2ccco2)C(=O)NCc2cccnc2)cc1 2%, CC1(C)C(=O)Nc2ccccc2N1C(=O)Cn1ncc(Cl)c(Cl)c1=O 1.69%, O=C(Nc1cc(N2CCCCC2)ncn1)c1ccccc1 1.2%, COc1ccc(CCNC(=O)c2cc(COc3c(F)cccc3F)on2)c(OC)c1 6.23%, O=[N+]([O-])c1ccccc1CNC1CCCc2ccccc21 (stereo unspecified) -9.02%, O=C(NC1CCCc2ccccc21)c1ccc([N+](=O)[O-])cc1 (stereo unspecified) -2.23%, CNC(=O)c1cn(-c2ccc(Cl)cc2)c(=O)c2ccccc12 -7.59%, Cc1c(O)ccc2c(O)c(NC(=O)c3ccc4c(c3)CCC(C)(C)O4)c(=O)oc12 -3.81%, CO[C@@H]1[C@@H](OC(N)=O)[C@@H](O)C(Oc2ccc3c(O)c(NC(=O)c4ccc(O)c(CC=C(C)C)c4)c(=O)oc3c2C)OC1(C)C (stereo partly specified) 12.3%, CCC1=C(c2ccc(C)cc2)S(=O)(=O)N=C1N1CCC(C(=O)NCCCN2CCCCC2)CC1 -2.43%, COc1ccc(-n2nc3cc(N)c(Br)cc3n2)cc1 -2.59%, Nc1cccc2nsnc12 -14.7%, CCOC(=O)CCCNC(=O)CSc1nnc(-c2ccccc2)c(-c2ccccc2)n1 -8.06%, COC(=O)c1c(C)[nH]c(O)c1C=Nc1ccc(Oc2ccccc2)cc1 -5.37%, CO[C@H]1C=CO[C@@]2(C)Oc3c(C)c(O)c4c(O)c(c5c(nc6cc(C)ccn65)c4c3C2=O)NC(=O)C(C)=CC=C[C@H](C)[C@H](O)[C@@H](C)[C@@H](O)[C@@H](C)[C@H](OC(C)=O)[C@@H]1C -3.25%, CC(/C=C/c1ccccc1F)=N\NC(=O)c1cccc(F)c1 3.59%, O=S(=O)(NCC1CCCO1)c1ccc(NS(=O)(=O)c2ccc(F)cc2)cc1 (stereo unspecified) 0.92%, N#C/C(=C(/O)CSc1ncn[nH]1)c1nc2ccccc2[nH]1 6.19%, Cc1ccccc1/C=N/Nc1ccc(Cl)nn1 1.24%, Fc1ccccc1/C=N/Nc1ccc(Cl)nn1 -8.24%, C=CCN=C1CC(C)(C)C(C(=O)OC)C(O)=C1C(=O)CCC (stereo unspecified) -0.51%, COc1ccc(Cc2nnc(Nc3ccc(C)cc3)o2)cc1OC 1.4%, O=S(=O)(c1ccc2c(c1)OCCO2)N1CCN(Cc2ccc3c(c2)OCO3)CC1 -0.33%, CN1/C(=C\C=N\O)C(C)(C)c2ccccc21 -8.82%, COc1ccccc1CNCc1ccc(C)cc1 8.2%, Brc1ccc(CNCc2cccs2)cc1 10.4%, COc1ccccc1CNC(=S)NCc1ccc(F)cc1 -5.45%, COc1cc(CNCCc2ccc(F)cc2)ccc1OCc1ccc(Cl)nc1 23.3%, c1csc(CNCc2ccncc2)c1 -5.07%, Fc1ccc(CNCc2ccccc2Cl)cc1 5.07%, COc1ccc(NC(=O)COC(=O)CCCc2c[nH]c3ccccc23)cc1 -12.1%, Cc1cc(C)n(C(=O)Cn2nc(C)c(Cl)c2C)n1 3.42%, O=C(c1ccccc1F)N1CCN(S(=O)(=O)c2ccc3c(c2)OCCO3)CC1 6.03%, Cc1c(NC(=O)CSc2nnnn2-c2ccc(F)cc2)c(=O)n(-c2ccccc2)n1C -6.82%, O=C1NC(C(F)(F)F)(C(F)(F)F)N=C2SC=CN12 -6.31%, O=c1[nH]nc(-c2ccc(F)cc2)cc1Cc1ccc(F)cc1 -10.7%, O=C(Nc1cccc(Cl)c1)Nc1ccnc(-c2cccnc2)n1 5.1%, CCOC(=O)N1CCN(Cc2cc(Cl)c3cccnc3c2O)CC1 -0.11%, O=C(Oc1c(CN2CCOCC2)cc(Cl)c2cccnc12)c1ccc(F)cc1 29.7%, Oc1c(CN2CCN(c3ccccc3)CC2)cc(Br)c2cccnc12 4.78%, Oc1c(CN2CCN(c3ccccn3)CC2)cc(Cl)c2cccnc12 20.1%
